In PubChem BioAssay AID686979 (National Center for Advancing Translational Sciences (NCATS), 2013):
About 50,000 (12%) of roughly 420,000 compounds were called active. Entries that show only a call come without a potency. Inconclusive results (about 26%) are left out. The call rests on the fitted dose curve; in most records, active means well fitted inhibition curve with a large enough effect; inconclusive means small, poorly fitted or top-dose-only effect; inactive means flat fitted curve, though single readings scatter. For the sample, actives were picked, then their nearest neighbours and some compounds at random.

Assay: qHTS for Inhibitors of human tyrosyl-DNA phosphodiesterase 1 (TDP1): qHTS in cells in presence of CPT; further: nearly all actives have a fitted effect of over 55% in size
Details: chicken DT40 Tdp1-/-;hTDP1 cells + 20 nM CPT, ATP luminescence, 48 h; series mostly up to 46.2 µM
Text: Human tyrosyl-DNA phosphodiesterase 1 (TDP1) is a novel repair gene, and we propose to use it as a new target for anticancer drug development. TDP1 is not an essential protein, but under treatment with topoisomerase I poison (camptothecin: CPT), TDP1 works as a critical factor for cell survival. To directly identify novel TDP1 inhibitors active in a cellular environment, we have knocked-out the Tdp1 gene in chicken DT40 cells (Tdp1-/-) and generated a complemented counterpart cells that contains a stable transfection of the human TDP1 gene (Tdp1-/-;hTDP1 cells). For the primary screen, Tdp1-/-;hTDP1 cells will be exposed to small molecules in the presence or absence of CPT, and their growth kinetics will be evaluated after 48 hours by measuring ATP activity. […] The hit compounds will then be evaluated in the presence or absence of CPT using Tdp1-/- cells. […] In tertiary assays, biochemical gel-based assays will be used to assess whether the hit compounds specifically target TDP1. To this end, we have screened this cell line against the MLSMR in two primary screens. In one screen we add CPT and in the other we screen in the absence of CPT; this AID represents the screen where CPT was present. NIH Chemical Genomics Center [NCGC] NIH Molecular Libraries Probe Centers Network [MLPCN] MLPCN Grant: MH095538 Assay Submitter (PI): Yves Pommier, NCI
DT40-hTDP1 cells with 20 nM Camptothecin (add 20 microL of 1 mM CPT stock in 1 L of cell culture medium) were dispensed at 400 cells/5microL/well in tissue culture treated 1536-well white wall/solid bottom assay plates (Greiner Bio-One North America, NC, U.S.A.) using a Multidrop Combi 8 channel dispenser (Thermo Fisher, Waltham, MA, USA). 23 nL compounds and controls were transferred using the pin tool (Kalypsys, San Diego, CA, USA) to the assay plates. The assay plates were then incubated at 37 masculineC for a minimum 48 hr. Three microL of Cell Titer Glo solution was added to the plates and incubated at RT in dark for 30 min. Luminescence was read using ViewLux (Perkin Elmer) with 1 sec exposure slow speed, high gain and 2x binning.
Potency means the concentration at half of the fitted maximal effect.

| SMILES | Potency |
| --- | --- |
| CC1=C(c2ccc(C)c(C)c2)S(=O)(=O)NC1=NCc1ccccc1Cl | inactive |
| COc1c(C=O)c(CCN(C)C(=O)c2ccc(F)cc2)cc2c1OCO2 | inactive |
| CCc1ccccc1NC(=O)Cc1cn(C)c2ccccc12 | inactive |
| COC(=O)CSc1nc2ccccc2c(=O)n1Cc1ccccc1 | inactive |
| CC(C)[C@H](NC(=O)OCc1ccccc1)C(=O)OCc1ccccc1 | inactive |
| O=C(Nc1nnc(-c2ccc(F)cc2)s1)c1c(F)cccc1Cl | inactive |
| Cc1cc(C)cc(C(=O)OCC(=O)NCCNC(=O)COC(=O)c2cc(C)cc(C)c2)c1 | inactive |
| S=C(NCCc1ccccc1)N1CCCCC1 | inactive |
| Cc1ccc(NC(=O)c2ccco2)cc1 | inactive |
| O=C(CSc1nc2ccccc2c(=O)n1-c1ccc(F)cc1)NC1CC1 | inactive |
| O=C(CC(n1cncn1)C(Cl)(Cl)Cl)c1ccc([N+](=O)[O-])cc1 (configuration not stated) | 16.4 µM (active) |
| Cc1ccc2ncc(C(=O)Nc3ccc(OC(F)(F)F)cc3)c(=O)n2c1 | inactive |
| NC(=O)C(Cc1ccccc1)NC(=O)C12CC3CC(CC(C3)C1)C2 (configuration not stated) | inactive |
| CN(CCC1CCOCC1)C(=O)CC1C(=O)NCCN1Cc1cccc(F)c1 (configuration not stated) | inactive |
| Cc1cc(F)ccc1N1CCC(N2CCN(C)C(CCO)C2)CC1 (configuration not stated) | inactive |
| COc1ccc(NC(=O)N2CCCC(c3nc(-c4ccc(F)cc4)no3)C2)cc1 (configuration not stated) | inactive |
| O=C(O)CSc1c2c(nc3cc(C(=O)Nc4cccc(C(F)(F)F)c4)ccc13)CCCC2 | inactive |
| O=C(Cn1cc(C(F)(F)F)ccc1=O)N/N=C/c1ccc(Cl)cc1Cl | inactive |
| Nc1nc2ncccn2c1-c1ccccc1 | inactive |
| CCc1nc2c(OCCOc3ccccc3)cccn2c1N(C)C(=O)c1ccc(OC)cc1 | 29.1 µM (active) |
| COc1cc(OC)cc(C(=O)Nc2cc3nn(-c4ccccc4)nc3cc2Cl)c1 | 11.6 µM (active) |
| O=C(NN=Cc1ccccc1)c1ccccc1 | inactive |
| O=C(CN1CCCCC1)NC(=O)Nc1ccccc1F | inactive |
| COCCN1C(=O)C(=O)/C(=C(/O)c2ccc(S(=O)(=O)N3CCCCC3)cc2)C1c1ccc(OC)c(OC)c1 (configuration not stated) | inactive |
| Cc1ccc(S(=O)(=O)NCCC(=O)Nc2cccc(S(N)(=O)=O)c2)cc1C | inactive |
| CCOC(=O)Nc1ccc(NC(=O)OCC)cc1 | inactive |

| SMILES | Potency |
| --- | --- |
| O=C(Nc1ccc(OCC(=O)N2CCOCC2)cc1)c1cc(F)c(F)cc1Cl | inactive |
| CCCn1c(=S)[nH]c2ccc(C(F)(F)F)cc21 | inactive |
| c1ccc(-n2nnnc2-c2cccnc2)cc1 | inactive |
| CCOc1ccc(C(C)C)cc1S(=O)(=O)n1nc(C)cc1C | 16.4 µM (active) |
| CC1CC(=S)Nc2ccccc2N1Cc1ccccc1 (configuration not stated) | inactive |
| Cc1ccn2c(=O)c(C(=O)NCCC3=CCCCC3)c(O)nc2c1 | 23.1 µM (active) |
| COC(=O)C1=CN(Cc2ccc(OC)cc2)C=C(C(=O)OC)C1c1ccc(O)c(OC)c1 | inactive |
| CC1(C(=O)NS(=O)(=O)c2cccc(F)c2)CCN1C(=O)c1cccc2ccccc12 (configuration not stated) | inactive |
| COc1cc(C(=O)N2CCOCC2)cc(OC)c1OC | inactive |
| NC(=O)C1CCN(C(=O)c2ccc3c(=O)n(Cc4cccc(Br)c4)c(=S)[nH]c3c2)CC1 | inactive |
| COCCN(C(=O)C(C)C)c1nnc(-c2ccc(C(C)(C)C)cc2)s1 | 20.6 µM (active) |
| COc1ccc(C(=O)OCC(=O)N2CC(=O)Nc3ccccc32)cc1Br | inactive |
| COc1ccc(-n2c(SCC(=O)Nc3sc4c(c3C#N)CCCC4)nnc2-c2ccc(O)cc2)cc1 | inactive |
| COCCNC(=O)c1ccccc1NS(=O)(=O)c1ccc(C)c([N+](=O)[O-])c1 | inactive |
| CC(Cc1cccs1)N(Cc1ccc(Cl)cc1)C(=O)c1ccncc1 (configuration not stated) | inactive |
| CCOc1ncccc1C(=O)NCCc1ccc(OC)cc1 | 18.4 µM (active) |
| O=C(Nc1ccc(F)cc1)C1CCCN(S(=O)(=O)c2ccc(-n3cnnn3)cc2)C1 (configuration not stated) | inactive |
| CCOC(=O)Cc1csc(NC(=O)C(C)(C)C)n1 | inactive |
| CCOC(=O)c1c(-c2ccccc2)oc2cc(Br)c(O)cc12 | inactive |
| Cn1c(CC(=O)Nc2ccc(F)cc2)nnc1SCC(=O)NC1CCCCC1 | inactive |
| Cc1ccc(CSc2oc(-c3cccs3)nc2S(=O)(=O)c2ccc(C)cc2)cc1 | 13 µM (active) |
| O=C(NCCC1CCCCN1S(=O)(=O)c1cccs1)C(=O)Nc1ccc(F)cc1F (configuration not stated) | 2.91 µM (active) |
| COc1cccc(CNn2cn[nH]c2=S)c1OCc1ccccc1 | inactive |
| O=C(CC1C(=O)NCCN1Cc1ccc(-c2ccccc2)cc1)NCc1ccncc1 (configuration not stated) | inactive |
| Cc1ccc(S(=O)(=O)N2CCN(C(=O)CN3C(=O)NC(C)(c4ccc(Cl)cc4)C3=O)CC2)c(C)c1 (configuration not stated) | 23.1 µM (active) |
| CCn1c(SCc2cc(=O)n3ccsc3n2)nc2ccccc21 | inactive |
